Assay outcomes deposited in PubChem BioAssay by National Center for Advancing Translational Sciences (NCATS).
Peg3 imprint = induces erasure of genomic imprints in mouse ES cells. AID 1948. hit rate 0.02% among 110,000. mouse ES Peg3-LacZ reporter, beta-gal luminescence, 40 h. Potency, µM (titrated, usually from 60.7 µM), inactives show at the top dose activity change, positive = activation, most hits filed as activators
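Readout: BetaGlo luminescence (5 min, room temp) for LacZ from the normally silent maternal Peg3 allele in female Peg3LacZ-Neo ES cells. Cells 300/well, 40 h, 37C, 5% CO2. Data normalized per plate to negative controls.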
p53ts 39C tox = p53ts cell cytotoxicity, nonpermissive temperature | Potency, µM (top dose mostly 46.1 µM), without a hit: top-dose activity change, negative = cell killing, actives largely listed as cytotoxic | hit rate 1.5% among 130,000 | AID 902 | H1299-p53A138V viability at 39C, ATP luminescence, 24 h; further: on the % scale 0 is the no-effect control and ±100 the full control effect; nearly all actives have a fitted effect of over 55% in size
p53ts 32C kill = p53ts cell cytotoxicity, permissive temperature; H1299-p53A138V at 32C, ATP luminescence viability, 24 h; Potency, µM (highest dose often 46.1 µM), for the others: at the highest dose activity change, negative = cytotoxicity, actives largely listed as cytotoxic; hit rate 0.93% among 130,000; AID 924;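 further: 0% = DMSO and -100% = full killing by reference compound; nearly all actives have a fitted effect of over 55% in size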
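Cells: H1299 p53ts (A138V), 600/well, pre-incubated 16–30 h at 37C. Cpd up to 46 uM, 24 h, 32C. Readout: ATPlite luminescence, 20 min RT. Normalization: DMSO vs tamoxifen 100 uM. AC50 by Hill equation.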
* hit, by the source's call; [ ] = another dose, or the depositor's remark. Sampled rows, rich in hits. Any-hit rate of the full collection: about 1.8%. The call rests on the fitted dose curve; in most records, active means well fitted curve in the direction sought with a large enough effect; inconclusive means small, poorly fitted or top-dose-only effect, or another doubt; inactive means no such curve, though single readings can be large; an effect the other way counts as inactive or inconclusive. Potency means the concentration at half of the fitted maximal effect.

What do the screens show for `CCOc1ccc(C2=C(C(=O)CC)Sc3nncn3N2C(=O)CC)cc1`?
Peg3 imprint: 26.2%[10.9 µM]; p53ts 39C tox: inconclusive; p53ts 32C kill: 11.2µM*

How did CCc1nnc(NC(=O)CSc2nc3c(cc2C#N)CCCC3)s1 do in these assays?
Peg3 imprint: 16.5%; p53ts 39C tox: 1.58µM*; p53ts 32C kill: 0.794µM*

Results for CN(C)C(=O)c1ccc(-c2nc(Nc3ccncc3)c3ccccc3n2)cc1 ?
Peg3 imprint: -7.1%; p53ts 39C tox: inconclusive; p53ts 32C kill: inconclusive

How did COc1ccc(C(=O)Nc2ccccc2C(N)=O)cc1 do in these assays?
Peg3 imprint: -68.0%; p53ts 39C tox: 12.6µM*; p53ts 32C kill: 12.6µM*

Results for CCCCc1ccc(C(=O)Nc2ccc3nc(N4CCN(CC)CC4)cc(C)c3c2)cc1 ?
Peg3 imprint: -26.1%[10.9 µM]; p53ts 39C tox: 7.94µM*; p53ts 32C kill: -7.6%

Results for COc1ccc(NC(=O)C2COc3ccccc3C2)cc1Cl (stereo not drawn) ?
Peg3 imprint: -8.3%[10.9 µM]; p53ts 39C tox: -24.2%; p53ts 32C kill: 9.8%

How did COc1cccc2sc(N(C)c3ccccc3)nc12 do in these assays?
Peg3 imprint: -63.9%; p53ts 39C tox: 12.6µM*; p53ts 32C kill: 10µM*

How did CCCC(O)c1nc2ccccc2n1CCCOc1ccc(Cl)cc1 (stereo not drawn) do in these assays?
Peg3 imprint: -5.7%[10.9 µM]; p53ts 39C tox: 38.2%; p53ts 32C kill: -2.3%

How did O=C(NCCCN1CCN(c2cccc(Cl)c2)CC1)c1cnn(-c2ccc(F)cc2)c1-n1cccc1 do in these assays?
Peg3 imprint: -10.1%[10.9 µM]; p53ts 39C tox: 2.51µM*; p53ts 32C kill: inconclusive

Results for O=C(Nc1cccc(F)c1)N1CCCC2(CCN(C(=O)c3ccncc3)CC2)C1 ?
p53ts 39C tox: 6.0%; p53ts 32C kill: 2.5%

What do the screens show for `Cc1cccc(NC(=O)CSc2nnc3[nH]c(=O)cc(C)n23)c1C`?
Peg3 imprint: 14.3%[10.9 µM]; p53ts 39C tox: 10.0%; p53ts 32C kill: -7.0%

What do the screens show for `COC(=O)COc1ccc2oc(-c3ccc(OC)cc3)cc(=O)c2c1`?
Peg3 imprint: -9.1%[10.9 µM]; p53ts 39C tox: -7.1%; p53ts 32C kill: -7.1%

How did CN(C)Cc1ccccc1-c1nc(NCc2ccccc2)c2ccccc2n1 do in these assays?
Peg3 imprint: -22.0%; p53ts 39C tox: -24.7%; p53ts 32C kill: -24.1%

Results for Cc1ccc2c(c1)c1c3n2CCN[C@H]3CCC1 ?
Peg3 imprint: 3.6%; p53ts 39C tox: inconclusive; p53ts 32C kill: -0.8%

What do the screens show for `O=C(c1ccco1)N1CCN(S(=O)(=O)c2cccs2)CC1`?
Peg3 imprint: -2.3%; p53ts 39C tox: 5.0%; p53ts 32C kill: -0.3%

Results for O=C(Cc1csc2nc(-c3ccc(F)cc3)cn12)NCc1ccccc1 ?
Peg3 imprint: 13.6%[10.9 µM]; p53ts 39C tox: -16.2%; p53ts 32C kill: -8.1%

Results for CCCSc1nc(=O)c2c(n1C)NC(=O)CC2c1cccc(F)c1F (stereo not drawn) ?
Peg3 imprint: 7.3%[10.9 µM]; p53ts 39C tox: 5.7%; p53ts 32C kill: 0.2%

How did CCc1ccc(S(=O)(=O)Nc2ccc3oc(C)c(C(=O)OCCOC)c3c2)cc1 do in these assays?
Peg3 imprint: -9.5%[10.9 µM]; p53ts 39C tox: -3.3%; p53ts 32C kill: 11.6%

How did CC(=O)c1cccc(NC(=O)c2cc(-c3ccc4c(c3)OCCO4)on2)c1 do in these assays?
Peg3 imprint: -8.4%[10.9 µM]; p53ts 39C tox: 2.51µM*; p53ts 32C kill: 1.26µM*

Results for COCCn1c(=O)c(-c2ccc(F)cc2)nc2cncnc21 ?
p53ts 39C tox: 3.9%; p53ts 32C kill: -6.7%

What do the screens show for `COc1ccccc1-c1nnc(SCC(=O)Nc2ccc(Cl)cc2Cl)o1`?
Peg3 imprint: -6.1%; p53ts 39C tox: 3.7%; p53ts 32C kill: -7.6%

What do the screens show for `COC(=O)c1ccc(NC(=O)CSc2nc3cc4ccccc4cc3[nH]2)cc1`?
Peg3 imprint: -13.1%[10.9 µM]; p53ts 39C tox: -11.2%; p53ts 32C kill: -11.9%

Results for CCOC(=O)[C@@]12C[C@@H]1/C(=N/O)c1ccccc1O2 ?
Peg3 imprint: 9.2%; p53ts 39C tox: -6.5%; p53ts 32C kill: 11.0%

What do the screens show for `COc1cc(NC(=O)CCc2ccccc2)nc(OC)n1`?
Peg3 imprint: -12.6%; p53ts 39C tox: 1.7%; p53ts 32C kill: -5.7%

How did O=C(NCCCN1CCN(c2cccc(Cl)c2)CC1)c1ccc2nc(Cc3ccccc3)oc2c1 do in these assays?
Peg3 imprint: -21.5%[10.9 µM]; p53ts 39C tox: inconclusive; p53ts 32C kill: 5.8%

What do the screens show for `Cc1ccc(C)c(N2CCN(C(=O)c3cc4ccc5cccnc5c4[nH]3)CC2)c1`?
Peg3 imprint: -6.5%[10.9 µM]; p53ts 39C tox: 1.0%; p53ts 32C kill: -4.2%

How did CCN(CC)CCn1c(=N)n(CC(O)COc2ccccc2C)c2ccccc21 (stereo not drawn) do in these assays?
Peg3 imprint: -8.2%[10.9 µM]; p53ts 39C tox: 15.8µM*; p53ts 32C kill: inconclusive

What do the screens show for `O=c1oc2ccccc2cc1-c1cn2cc(Cc3cc(Cl)ccc3Cl)sc2n1`?
Peg3 imprint: -7.9%[10.9 µM]; p53ts 39C tox: 9.9%; p53ts 32C kill: -3.8%

What do the screens show for `c1ccc(-c2cccc(N3CC4(CCNCC4)C3)c2)cc1`?
p53ts 39C tox: inconclusive; p53ts 32C kill: -5.8%

How did O=C(Nc1ccc(NC(=O)C2CC2)nc1)c1ccccn1 do in these assays?
Peg3 imprint: -88.0%; p53ts 39C tox: 6.31µM*; p53ts 32C kill: 12.6µM*

How did COc1ccccc1-c1nnc(SCC(=O)Nc2ccccc2F)o1 do in these assays?
Peg3 imprint: -43.1%[10.9 µM]; p53ts 39C tox: -1.3%; p53ts 32C kill: -19.4%

How did CCCCCC1=C2CNC(C)(C(=O)OC)C=C2C(C)C1=O (stereo not drawn) do in these assays?
Peg3 imprint: -9.8%; p53ts 39C tox: 1.1%; p53ts 32C kill: 2.7%

What do the screens show for `CCOc1cccc(NC(=O)c2sc3nc(-c4ccc(F)cc4)ccc3c2N)c1`?
Peg3 imprint: -3.4%[10.9 µM]; p53ts 39C tox: 0.7%; p53ts 32C kill: 0.5%

How did O=c1[nH]c(Nc2nc3ccccc3o2)nc2c1CCCC2 do in these assays?
p53ts 39C tox: inconclusive; p53ts 32C kill: 12.6µM*

Results for COc1cccc(-c2ccc3ncnc(NCCNC(C)=O)c3c2)c1 ?
Peg3 imprint: inconclusive; p53ts 39C tox: -3.9%; p53ts 32C kill: 3.8%

Results for COc1ccccc1/C=C/c1nc2ccccc2n1C(C)C ?
Peg3 imprint: -18.1%[10.9 µM]; p53ts 39C tox: 15.8µM*; p53ts 32C kill: inconclusive

Results for COc1ccc(C(=O)c2oc3ccccc3c2NC(=O)c2cc(=O)c3ccc(C)cc3o2)cc1Cl ?
Peg3 imprint: inconclusive; p53ts 39C tox: 6.0%; p53ts 32C kill: 5.7%

Results for CCc1ccc(C2C(C(=O)Nc3ccccc3C)=C(C)Nc3nc(SCc4cccc(OC)c4)nn32)cc1 (stereo not drawn) ?
Peg3 imprint: -9.0%[10.9 µM]; p53ts 39C tox: 31.5%; p53ts 32C kill: -1.1%
